The list is not random: actives were taken first. Their share in the collection is about 0.67%.
CaV13 FRET inh: Disruptors of the CACNA1D IQ motif to Ca2+-dependent inactivation inhibitor domain association, primary screening, Förster resonance energy transfer in intact living … | HEK cells, CFP/YFP FRET ICDI-IQ, plate reader, 10 min; percent FRET-ratio fall versus neutral wells | inhibition, % at 12.3 µM | 0.098% of 340,000 active | AID 743397;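 active means mean replicate inhibition of at least 30% and at least 1% of replicates passing that level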
GC-A act: GC-A stimulated cGMP production enhancers – HEK293 GC-A cells, cGMP TR-FRET, EC30 ANP, primary screen. Atrial natriuretic peptide receptor 1 (Homo sapiens), P16066. 0% at EC30 ANP, 100% saturating ANP. activation, % at 10 µM. 0.14% of 370,000 active; in the data active means activation above about 40%
Rin1 Abl inh: inhibitors of Rin1-Abl protein binding, primary screen, biochemical, TR-FRET | Tyrosine-protein kinase ABL1 (Homo sapiens) + Ras and Rab interactor 1 (Homo sapiens), … | 0.4% of 360,000 active | inhibition, % at 7.35 µM; in the data active means inhibition above about 5%, passing the limit was not always enough
GC-B act: human GC-B receptor activators, primary screen, HEK293 GC-B cells, cGMP TR-FRET, EC30 CNP. Atrial natriuretic peptide receptor 2 (Homo sapiens), P20594. 0% at EC30 CNP, 100% saturating CNP. activation, % at 10 µM. 0.11% of 370,000 active;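 active means activation at 10 µM reaching about 35% in either raw or pattern-adjusted values, limit read from the data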
Hits are given with their value; . = inactive; / = no result shown; + = active, no number; ! = not active in a repeat.

SMILES	CaV13 FRET inh	GC-A act	Rin1 Abl inh	GC-B act
Cc1ccc(OC(=O)c2sc(Cl)nc2C)cc1C	.	71	.	.
Cn1c(SCC(=O)NCC2CCCO2)ncc(C(=O)Nc2ccc(Cl)cc2)c1=O (stereo not drawn)	.	45	.	.
Cc1ccc(-n2nnnc2CNC(=O)C(=O)c2c[nH]c3ccccc23)cc1C	49	.	.	.
CCNc1nc2nc3ccc(C)cn3c(=O)c2cc1C(=O)NCC1CCCO1 (stereo not drawn)	+	.	.	.
Cc1ccc2c(c1)N(C(=O)CCC(=O)NCCCN1CCOCC1)CC(C)O2 (stereo not drawn)	47	.	.	.
NC(=O)c1cccc(-c2ccnc3c2CC(C(=O)NCc2ccco2)O3)c1 (stereo not drawn)	.	.	.	.
CC(=O)Nc1cc2c(ccc3ccccc32)oc1=O	.	.	.	.
COc1ccc(-c2cccc(-c3nc4ccc(Cl)cn4c3NC3CCCCC3)c2)cc1	.	43	.	50
Cn1c(SCC(=O)Nc2ccc(S(=O)(=O)Nc3nccs3)cc2)nc2sc3c(c2c1=O)CCCC3	/	.	/	.
Cc1ccc(-n2c(SCC(=O)Nc3cc(C)on3)nc3c([nH]c4ccccc43)c2=O)cc1	.	79	.	.
O=C(CSc1nc2ccccc2nc1N1CCCCC1)N1CCN(C(c2ccccc2)c2ccc(Cl)cc2)CC1 (stereo not drawn)	/	.	/	.
CCOC(=O)c1cc2c(=O)n3ccccc3nc2n(Cc2ccc(Cl)cc2)c1=N	+	.	.	.
Cn1cc(-c2nnnn2-c2ccc(Cl)cc2)c(C(F)(F)F)n1	/	.	.	.
O=c1c(O)c(-c2ccc(O)cc2)oc2cc(O)cc(O)c12	/	.	.	.
O=C(O)c1ccc2c(c1)[C@@H]1C=CC[C@@H]1[C@H](c1ccccn1)N2	.	.	21	.
O=C1CCC[C@H]2Cc3nc4ccccc4cc3C[C@]23CCCN13	/	.	/	.
COc1cc2nc(N3CCNCC3)nc(N)c2cc1OC	.	.	8.2	.
CCOC(=O)[C@@]12CCC3=C1N(CCC3)C(=O)[C@H](CC(=O)NCc1ccccc1)C2	/	.	/	.
CC1CC(C)CN(CCCNC(=O)CCC(=O)N2CC(C)Oc3ccccc32)C1 (stereo not drawn)	38	.	.	.
CCN1C(=S)N[C@@H](c2ccccc2)C(C(=O)OC)=C1C	.	.	.	46
CCCCCCSc1cc(-c2nc3cc(C)ccn3c2NCCCC)ccc1OC	78!	.	.	.
Cc1cc(NS(=O)(=O)c2ccc(NC(=O)CSc3nnc(-c4cnccn4)n3-c3ccccc3)cc2)nc(C)n1	/	.	/	.
CC(=O)c1cc2c(ccc3ccccc32)oc1=O	+	.	.	.
COc1ccccc1-c1nc(C(=O)NCC2CCCO2)cc2c1[nH]c1ccccc12 (stereo not drawn)	/	/	.	/
CN(C(=O)c1ccccc1OCC(=O)Nc1ccc(Br)cc1)c1ccccc1	/	.	/	.
SMILES	CaV13 FRET inh	GC-A act	Rin1 Abl inh	GC-B act
CCOC1=NN(c2ncc(C(F)(F)F)cc2Cl)C(=O)C1	34	.	.	.
O=C(NCC(c1ccccc1)c1ccccc1)[C@H](Cc1c[nH]c2ccccc12)NC1(C(=O)NC2CCCCC2)CCC1	/	.	/	.
O=C1CC(c2ccccc2)Oc2cc(O)cc(O)c21 (stereo not drawn)	/	.	.	.
CCOC(=O)CCCCCC(=O)Nc1ccc2c(c1)C(=O)N([C@H](C)CO)C[C@@H](C)[C@H](CN(C)Cc1ccc3c(c1)OCO3)O2	.	.	.	.
C[C@H]1[C@@H](NC(=O)C2CCC2)CC[C@@]23CCCN2C(=O)CCC[C@@H]13	/	.	/	.
COc1cc(CNc2ccc3[nH]c(=O)[nH]c3c2)ccc1OCc1ccccc1F	.	.	.	43
CC1(Cc2cccc(F)c2)C(=O)Nc2ccc(OC(F)(F)F)cc21 (stereo not drawn)	.	.	.	.
C[C@@H]1CCCCO[C@H](CN(C)S(=O)(=O)c2cccs2)[C@@H](C)CN([C@H](C)CO)C(=O)c2cc(NC(=O)C3CCCCC3)ccc2O1	.	.	.	.
Cc1cc(C)cc(-n2nnnc2-c2cn(C)nc2C(F)(F)F)c1	/	.	7.5	.
CC(Cl)C(=O)N1CCC(C(=O)NC2CCCc3ccccc32)CC1 (stereo not drawn)	/	.	/	.
O=c1cc2oc3cc(O)c(O)cc3c(-c3ccccc3O)c-2cc1O	/	/	67	/
